Bioassay records as filed in PubChem BioAssay.
Only some compounds are listed: those with a hit (about 5.7% of all), similar ones and a draw of the others.
ssDAF-12 act: S. stercoralis DAF-12 activation, primary screen | AID 652126 | HEK293 ssDAF-12/GRIP1 lit1-tk-luc reporter, luminescence; % of 3 µM dafachronic acid response | activation, % at 6.8 µM | 370,000 compounds, 1% hits;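 active = activation above the mean over all tested compounds plus 3 SD, cut at about 0.9% in these data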
hgDAF-12 ag: agonists of H. glycines DAF-12 nuclear receptor | HEK293 GAL4-hgDAF12 UAS-luciferase reporter, agonist luminescence; normalized to butyrate control | AID 687014 | 370,000 compounds, 1.8% hits | activation, % at 6.8 µM;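 active = activation above a cutoff set at the mean of all screened compounds plus 3 SD, cut at about 10% in these data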
hcDAF12 agonist: H. contortus DAF-12 activation, primary screen | 370,000 compounds, 1.4% hits | activation, % at 6.8 µM | HEK293 hcDAF-12 lit1-tk-luc reporter, luminescence; 0% DMSO, 100% Δ7-dafachronic acid | AID 652067;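 active = activation above the mean of all tested compounds plus 3 SD, cut at about 5.5% in these data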
DAX1 inh-1: inhibits human nuclear receptor DAX1; HEK293 Gal4-DAX1 luciferase reporter, luminescence; inhibition, % at 6.75 µM; 340,000 compounds, 0.99% hits; AID 504766;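 active = inhibition above the mean over all tested compounds plus 3 SD, cut at about 4.2% in these data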;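 note: inhibition shows as a rise in luminescence from relieved DAX1 repression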
Target sequence (P51843 207-470 limits assumed): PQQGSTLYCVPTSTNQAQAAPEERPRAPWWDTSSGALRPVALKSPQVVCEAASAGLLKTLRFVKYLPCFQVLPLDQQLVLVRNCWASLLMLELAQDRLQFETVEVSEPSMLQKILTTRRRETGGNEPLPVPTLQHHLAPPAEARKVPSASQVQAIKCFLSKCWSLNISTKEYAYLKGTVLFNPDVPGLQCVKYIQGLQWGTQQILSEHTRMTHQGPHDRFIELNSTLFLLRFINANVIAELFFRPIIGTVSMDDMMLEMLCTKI
DAX1 inh-2: DAX1 (NR0B1) inhibition, primary screen; 370,000 compounds, 1.1% hits; HEK293T StAR-luciferase reporter, SF-1/DAX-1 repression relief; inhibition, % at 6.8 µM; AID 652010;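 active = inhibition above the mean over all tested compounds plus 3 SD, cut at about 3.6% in these data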;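 note: higher inhibition means more luminescence from relief of DAX-1 repression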
AHR act: human AHR activation; P35869; AHR-responsive luciferase reporter cells, luminescence; activation, % at 5 µM; 320,000 compounds, 2.5% hits; AID 2796; in the data active = activation above about 47%
Large screens that a line does not name were inactive.

Cc1cccc2sc(NC(=O)c3cc(S(=O)(=O)N(C)C)ccc3N3CCCC3)nc12	none
CCCCc1c(-c2ccccc2OC)ncn1Cc1ccc(F)c(F)c1	none (no result: DAX1 inh-1, AHR act)
COC(=O)C1=C(C)N(Cc2ccc(F)cc2)C(=S)NC1c1cccc(F)c1 (stereo not drawn)	none (no result: DAX1 inh-1, AHR act)
O=C(c1ccco1)N1CCN(C(=O)c2ccc(COc3ccc4c(c3)CCC4)o2)CC1	none
C=C(C)CSc1nc2ncccc2[nH]1	none
CC(SCC(=O)O)c1nc2ccccc2[nH]1 (stereo not drawn)	ssDAF-12 act 1.0
Oc1ccc(/C=N/Nc2nccnc2Cl)cc1	hgDAF-12 ag 11.6
COc1cccc2c1C(=O)c1c(O)c3c(c(O)c1C2=O)C[C@](O)(C(C)=O)C[C@H]3O[C@@H]1C[C@@H](N)[C@@H](O)[C@@H](C)O1	AHR act 65
O=C(Cc1ccc([N+](=O)[O-])cc1)Nc1nccs1	DAX1 inh-1 7.2
CCCCc1ccc(Nc2ncccc2C#N)cc1	hcDAF12 agonist 5.8
COc1ccc(C2=NCCn3nc4cc([N+](=O)[O-])ccc4c32)cc1	hcDAF12 agonist 5.8
O=C1CC(C(=O)Nc2ccc(Cl)cc2)n2ncnc2N1 (stereo not drawn)	none
CCCCCC(NC(=O)C1CCN(C(=O)[C@@H](NS(=O)(=O)c2ccc(C)cc2)C(C)C)CC1)C(=O)O (stereo partly drawn)	none
CCOc1ccc(NC(=O)CN(C)C(=O)CCCn2c(=O)oc3ccccc32)cc1OCC	none
Cc1cc(N/N=C/c2ccc(N(C)C)cc2)c2ccccc2n1	AHR act 49
CCSc1nc2c([nH]c3ccccc32)c(=O)n1C	none
Cc1ccnc(SCC(=O)c2cccs2)n1	none
O=C(CCCCCNC(=O)c1ccccc1)N=Nc1c(O)[nH]c2c(Br)cc(Br)cc12	none (no result: ssDAF-12 act, hgDAF-12 ag, hcDAF12 agonist, DAX1 inh-1, DAX1 inh-2)
COc1ccc(S(=O)(=O)NC(C)C(=O)NCc2cccnc2)cc1Cl (stereo not drawn)	none
CCOc1ccccc1NC(=O)c1sc2ncn(CC(=O)N3CCOCC3)c(=O)c2c1C	AHR act 55
Cc1ccc(NC2=Nc3ccccc3N3C2=Nc2c(c(C)nn2-c2ccccc2)C3c2ccc(O)c(O)c2)cc1 (stereo not drawn)	none (no result: AHR act)
COc1cc(-c2nnc3n2CCCCC3)cc(OC)c1OC	none
COc1ccccc1-c1cccc([C@@H]2C[C@H]3[C@H](CON3C)CN2C(C)=O)c1	DAX1 inh-2 3.7 (no result: AHR act)
CC(C)Oc1ccc(CNC(=O)c2cc(S(=O)(=O)N3CCOCC3)cn2C)cc1	none
c1ccc2c(c1)OCC(c1csc3ncnc(N4CCCC4)c13)O2 (stereo not drawn)	none
COc1cc(C(=O)Nc2nnc(CC(=O)NCc3ccccc3)s2)cc(OC)c1OC	DAX1 inh-1 4.2
COc1cccc(/C=N/Nc2cc(N3CCOCC3)ncn2)c1O	AHR act 47.5
CC(=O)Nc1ccc(-c2csc(Nc3cccc(C)n3)n2)cc1	hgDAF-12 ag 11 (no result: AHR act)
C[C@H](O)[C@@H]1C(=O)N2CCc3c([nH]c4c(-c5ccccc5)cccc34)[C@@H]2C[C@@H]1N(C)C(=O)Nc1cccc2ccccc12	none (no result: DAX1 inh-1, AHR act)
CCOC(=O)C1=C(Nc2ccc(Br)cc2)C(=O)N(CC)C1	none (no result: DAX1 inh-1, AHR act)
CCOC(=O)[C@@H]1[C@H]2COc3ccccc3[C@H]2N2C(=O)N(c3ccccc3)C(=O)[C@]12C	none (no result: ssDAF-12 act, hgDAF-12 ag, hcDAF12 agonist, DAX1 inh-2)
Cc1ccc(S(=O)(=O)N[C@@H](CC(C)C)C(=O)N2CCC(C(=O)N[C@@H](Cc3ccccc3)C(=O)O)CC2)cc1	DAX1 inh-1 6.9
Cc1nc(NC(=O)c2ccccc2)sc1-c1csc(Nc2ccc(Cl)cc2Cl)n1	none (no result: ssDAF-12 act, hgDAF-12 ag, hcDAF12 agonist, DAX1 inh-1, DAX1 inh-2)
C=CCc1c(C)nc(C)nc1N/N=C/c1ccc(N(C)C)cc1	AHR act 78.9
COCCCNC(=O)CCc1c(C)c2cc3c(C)coc3cc2oc1=O	none
CCOc1ccc(C(=O)Nc2cc(C)ccn2)cc1	DAX1 inh-2 3.6
O=C(Nc1ccnc(-c2ccncc2)n1)C1CC1	AHR act 52.0
O=C(Nc1cccc([N+](=O)[O-])c1)c1ccc2nsnc2c1	none
Cc1nc2ccc(NC(=O)C3COc4ccccc4O3)cc2s1 (stereo not drawn)	hgDAF-12 ag 11.5
Cc1ccc(NC(=O)C2COc3ccccc3O2)cc1C (stereo not drawn)	DAX1 inh-1 4.9 (no result: ssDAF-12 act, hgDAF-12 ag, hcDAF12 agonist, DAX1 inh-2)
O=C(CCCOc1ccc(Cl)cc1Cl)NCCCn1ccnc1	none
CN(C)C(=O)c1cc(C(=O)c2c(F)cccc2F)c[nH]1	none
COCCNC(=O)c1ccc2c(c1)NC(=O)CS2	none
COc1cc2c(cc1OC)[C@@H]1Cc3cc4c(cc3[C@H](C2)N1C)OCO4	none
Cc1cc(NC(=O)c2cccs2)ncc1NC(=O)C(C)C	hgDAF-12 ag 11
Cc1cccc(NC(=S)N/N=C/c2ccc([N+](=O)[O-])s2)c1	AHR act 71
COC(=O)c1ccc(N/C=C/C(=O)c2ccccc2)cc1	DAX1 inh-1 4.5
Cc1noc(C)c1NC(=O)Nc1cccc2c1O[C@@H](CN(C)Cc1ccc3c(c1)OCO3)[C@@H](C)CN([C@H](C)CO)C2=O	none
O=C1CC(NS(=O)(=O)c2cccnc2)CN1c1ccc(F)cc1 (stereo not drawn)	DAX1 inh-2 3.9
Cc1ccc(SSc2cc(C)ccc2N)c(N)c1	AHR act 58
Cc1cc2nc(-c3ccc(F)cc3)c(CC3CCCCC3)n2c(C)c1Br	ssDAF-12 act 1.0 (no result: DAX1 inh-1, AHR act)
N/C(=N\c1nc2ccccc2o1)NC(=O)c1ccccc1NC(=O)c1ccccc1	AHR act 66
COC(CNC(=O)c1ccc2nc3ccccc3c(=O)n2c1)OC	hcDAF12 agonist 5.7
CC(CCc1ccccc1)NC(=O)COC(=O)c1ccc(NC(N)=O)cc1 (stereo not drawn)	none
CSc1ccc(Cc2ccc(Cl)cc2Cl)nn1	DAX1 inh-1 4.3
O=C(NC1CCCCC1)N(Cc1cc2cc3c(cc2[nH]c1=O)OCCO3)C1CCCCC1	DAX1 inh-1 4.8
CCN(CCCNC(=O)Cn1ncc2c([nH]c3ccc(C)cc32)c1=O)c1cccc(C)c1	none (no result: ssDAF-12 act, hgDAF-12 ag, hcDAF12 agonist, DAX1 inh-2)
Oc1ccc(-c2csc(Nc3ccccn3)n2)cc1	hgDAF-12 ag 11, DAX1 inh-1 4.7
COC(=O)c1ccc(CO/N=C/c2ccc(OC)cc2OC)cc1	none
CCOc1ccc2nc(N3C(=O)CNC3=S)sc2c1	DAX1 inh-1 5.3
CCC(=O)Nc1ccc(S(=O)(=O)N2CCc3ccccc32)cc1	none
COc1ccc(NC(=O)CN2CCC(C(=O)c3ccc(F)cc3)CC2)c(OC)c1	none
COCC(=O)NCCNc1nc2ccc(C)cc2cc1C	none
